Rows were chosen to be rich in hits. Some 1.6% of all compounds tested hit in one or more screens of this group.
ugtP null kill = growth inhibition of S. aureus ugtP deletion strain | S. aureus RN4220 ugtP deletion, OD600 growth, 16 h | growth inhibition, % (concentration not given with the values) | hit rate 0.54% among 330,000 | AID 1259309; in the data active = growth inhibition above about 68%;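 note: plate controls were untreated wells for no effect and antibiotic for full effect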
BJeLR lethal = kills HRASV12-expressing BJeLR cells; BJeLR (HRASV12) viability, CellTiter-Glo ATP luminescence, 48 h; hit rate 0.17% among 300,000; inhibition, % (concentration not given with the values); AID 1554; in the data active = inhibition above about 50%
CCHF vOTU inh-1 = blocks the CCHF virus ovarian tumor domain protease; CCHFV vOTU protease, Pep-AMC fluorescence; inhibition, % at 11.5 µM; hit rate 0.55% among 370,000; AID 651958; note: 0% = vehicle wells with enzyme and 100% = no enzyme wells
RN4220 kill = S. aureus RN4220 growth inhibition | OD600, 16 h | inhibition, % (concentration not given with the values) | hit rate 0.33% among 330,000; in the data active = inhibition above about 85%;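 note: plate controls were untreated cells for no effect and reference antibiotic for full effect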
PfHsp40 rescue = rescue of PfHsp40-mediated yeast toxicity; S. cerevisiae expressing PfHsp40, growth rescue, ATP luminescence; growth rescue, % at 12.5 µM; hit rate 0.68% among 340,000; AID 504582; in the data active = growth rescue above about 28%, passing the limit was not always enough;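 note: yeast W303a lacking pdr1 and pdr3 grown in galactose medium; growth measured after three days at 30 °C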
CCHF vOTU inh-2 = CCHFV vOTU protease inhibition, confirmation; shares compounds with CCHF vOTU inh-1; Recombinant CCHFV vOTU, Pep-AMC fluorescence; inhibition, % at 11.5 µM; hit rate 17% among 1,900; AID 686976
Starred values were filed as active, the others as inactive; · = no result given. Cut-off read from the data, not from the text of the source, unless noted: active = inhibition above about 30%; inactive = the rest.

SMILES | ugtP null kill | BJeLR lethal | CCHF vOTU inh-1 | RN4220 kill | PfHsp40 rescue | others
CCCCn1c(NC(=O)c2ccc(F)cc2)c(C#N)c2nc3ccccc3nc21 | · | -2.6 | · | · | ·
CC1(C(=O)Nc2ccc(F)cc2F)CCN1C(=O)CCC1CCCC1 (stereo not drawn) | · | · | 32.7* | · | · | CCHF vOTU inh-2=-15.2
CN(C)CCCNc1cc(O)c2ncccc2c1 | 4.0 | · | 92.4* | 6.7 | 0.5 | CCHF vOTU inh-2=94.2*
Cc1cc(C(=O)NNC(=S)NC(=O)/C=C/c2ccccc2Cl)n[nH]1 | -27.1 | 17.8 | -13.0 | 7.4 | 55.7*
O=C1C2=C(c3ccccc31)[N+](=O)[C@@H]1CCCC[C@@H]1N2[O-] | 12.9 | 4.2 | 74.2* | 19.4 | 1.2 | CCHF vOTU inh-2=27.1
CCC=CC(=O)N1CC2(CC(c3cccc(NC(=O)CC(c4ccccc4)c4ccccc4)c3)=NO2)CC1C(N)=O (stereo not drawn) | 4.3 | · | · | 6.4 | ·
C#Cc1ccc(C2C=C(C(=O)O)OC(OCC)C2CCCO)cc1 (stereo not drawn) | 3.2 | · | · | 2.4 | ·
Clc1ccccc1N=Nc1ccccn1 | · | · | 83.5* | · | -0.2 | CCHF vOTU inh-2=9.6
COc1cc(NS(=O)(=O)c2cc3c(cc2C)NC(=O)CO3)cc(OC)c1 | 1.6 | 4.8 | -0.2 | 14.9 | -1.1
COC(=O)C1=C(C)N(Cc2ccccc2)C(=NCc2cccc(C(F)(F)F)c2)N[C@H]1c1cccc(C(F)(F)F)c1 | · | · | · | · | 1.8
O=C(Cc1ccc2cccnc2c1)c1ccc(O)cc1O | 17.3 | -8.4 | 48.1* | 6.4 | 0.1 | CCHF vOTU inh-2=-6.0
CCn1c(=O)c(C(=O)CN(C)CC(=O)Nc2cccc(F)c2)c(N)n(Cc2ccccc2)c1=O | -0.7 | · | 29.9* | 0.7 | 0.1 | CCHF vOTU inh-2=-16.2
COc1cccc(C=NNC(=O)CCn2nnc3ccccc32)c1 | -12.6 | · | · | -4.0 | ·
CC(C)(C)CC(C)(C)NC(=O)CSCC(=O)Nc1ccc2ccccc2c1 | -25.7 | -4.2 | 30.2* | -4.7 | -0.9 | CCHF vOTU inh-2=12.2
CC(C)(C)CC(C)(C)NC(=O)Nc1cccc([N+](=O)[O-])c1 | -8.1 | 11.2 | 38.9* | 1.5 | 2.0 | CCHF vOTU inh-2=-12.4
C#CCOCCOCCOCCNc1nc(N2CCN(C(=O)C(CCCCN)n3cc(C(N)CC(C)C)nn3)CC2)nc(N2CCN(C(=O)C(Cc3cc4ccccc4[nH]3)n3cc(C(N)Cc4ccc(O)cc4)nn3)CC2)n1 (stereo not drawn) | -0.3 | · | · | 3.0 | ·
Cc1c(Cl)cnc(NC(=O)COC(=O)c2cccs2)c1Cl | -2.7 | · | -3.7 | 3.7 | -0.3
CCCCCCCCNS(=O)(=O)/C=C/c1ccccc1CNC(=O)OC(C)(C)C | · | · | 36.3* | · | · | CCHF vOTU inh-2=16.1
CCCCCCCCN1C(=O)[C@H](CC(=O)NCc2ccc(C)o2)C[C@@]2(C(=O)OC)CC(C)(C)CC=C12 | · | · | 30.3* | · | · | CCHF vOTU inh-2=7.3
O=C(O)c1cccc(NC(=S)NC(=O)c2ccc(-c3ccccc3)cc2)c1 | -6.1 | -1.6 | -6.3 | 9.5 | -1.5
CCc1cccc(OCC(=O)Nc2ccc(C(=O)O)cc2NC(=O)COc2cccc(CC)c2)c1 | -6.8 | -13.5 | 33.5* | 3.7 | -0.5 | CCHF vOTU inh-2=5.1
COCCCNc1c2c3c(cccc3[nH]c1=O)C(=O)c1ccccc1-2 | 10.7 | · | 32.4* | 7.5 | -0.5 | CCHF vOTU inh-2=0.9
O=C1NC[C@H](Cc2ccccc2)N(C[C@@H]2CCCN2C[C@H](Cc2ccccc2)N2C[C@H](Cc3ccccc3)N(CC3CCCCC3)C(=O)C2=O)C1=O | · | · | 29.6* | · | · | CCHF vOTU inh-2=2.8
CN(C)c1ccc2nc3ccc(=[N+](C)C)cc-3sc2c1 | -9.0 | · | 24.4 | 12.8 | -0.5
Cc1cc(NS(=O)(=O)c2ccc(NC(=O)COc3c(C)cc(Br)cc3C)cc2)no1 | 8.8 | 7.4 | 30.9* | 21.1 | 2.8 | CCHF vOTU inh-2=-10.7
SMILES | ugtP null kill | BJeLR lethal | CCHF vOTU inh-1 | RN4220 kill | PfHsp40 rescue | others
Cc1ccc(NC(=S)NNc2ncc(C(F)(F)F)cc2Cl)cc1 | -2.0 | 0.7 | 27.1 | 7.9 | 0.1
Nn1cnnc1N/N=C/c1ccccc1C(F)(F)F | · | -8.2 | 69.4* | · | -1.1 | CCHF vOTU inh-2=-10.5
CCO/C=C1/C(=O)N(Cc2ccccc2)C(=O)c2ccccc21 | 9.0 | 8.2 | 95.1* | 0.2 | 0.6 | CCHF vOTU inh-2=108.1*
CCCCC(=O)NC(c1ccc(Cl)cc1)c1ccc2cccnc2c1O (stereo not drawn) | · | 30.0 | 16.8 | · | -1.5
Cc1nnc(N/N=C/c2ccc(-c3ccc(Br)cc3)o2)n1N | · | -5.1 | 77.2* | · | -1.4 | CCHF vOTU inh-2=-2.1
CCC(CCC=C(C)C)C(=O)N(Cc1ccccc1)c1ccccc1 (stereo not drawn) | 13.1 | · | · | -4.2 | ·
Cc1nc2ccccc2c(=O)n1N=Cc1cc(Br)ccc1O | 1.1 | · | · | 7.4 | ·
CC(Nc1cccc2ccccc12)C(=O)N/N=C/c1ccccn1 (stereo not drawn) | · | 0.0 | 114.3* | · | -1.3 | CCHF vOTU inh-2=-3.9
CC1=C(C(=O)Nc2ccccc2)C(c2coc3ccccc3c2=O)C2=C(CCCC2=O)N1 (stereo not drawn) | 15.4 | -5.4 | -7.8 | 4.4 | 0.8
CCN(CC)S(=O)(=O)c1cc(NC(=O)CN2C(=O)NC(C)(c3ccccc3)C2=O)ccc1C (stereo not drawn) | -5.8 | 8.5 | 34.2* | -2.2 | -1.5 | CCHF vOTU inh-2=3.7
CNC(=O)CSCc1cnn(-c2ccccc2)c1-n1cccc1 | 2.8 | 0.5 | 0.7 | 2.5 | -1.2
Cc1ccc(-c2cn(CC3CCC(C4CCC(Cn5cc(-c6ccc(C)cc6)nn5)O4)O3)nn2)cc1 (stereo not drawn) | -0.8 | · | · | -0.2 | ·
CC(CC(=O)N1CCc2ccccc21)n1cccn1 (stereo not drawn) | 1.5 | 8.3 | 35.2* | 2.6 | 0.4 | CCHF vOTU inh-2=-7.8
CCCN(CCC)C1=NC(=Cc2ccco2)C(=O)N1c1ccccc1 | 34.1 | · | · | 1.6 | ·
CCCCCCCC(N)C(O)C(=O)N(C)C(CCS(C)=O)C(=O)NC(Cc1ccc(O)cc1)C(=O)NC(Cc1ccc(O)cc1)C(=O)O (stereo not drawn) | 0.7 | · | · | 5.4 | ·
Cc1ccc(N2C(=O)c3ccccc3C2Nc2ccccc2F)nc1 (stereo not drawn) | -2.4 | -9.4 | -0.5 | -4.4 | -1.3
CCSc1nc(=S)cc(C)[nH]1 | 21.3 | -0.2 | 31.3* | -5.6 | 3.9 | CCHF vOTU inh-2=-25.3
Cc1ccc(Nc2c([N+](=O)[O-])c(=O)oc3ccccc23)cc1 | 6.3 | 5.2 | 15.2 | 6.6 | 3.0
O=C(NCc1ccc(N2CCCC2=O)cc1)c1cc(COc2c(F)cccc2F)on1 | 14.0 | -0.4 | 37.8* | 2.7 | 1.0 | CCHF vOTU inh-2=-17.9
O=C1C(NS(=O)(=O)c2ccc(Br)cc2)=C(N2CCCCC2)C(=O)c2ccccc21 | -17.4 | 1.3 | 32.5* | 14.2 | -1.1 | CCHF vOTU inh-2=6.5
COC(=O)C1=C(c2ccc3ccccc3c2)CC2CCC1N2C(=O)N1CCOCC1 (stereo not drawn) | 5.9 | · | · | 5.1 | ·
CCC(=O)NC1=C(Cl)C(=O)C(NC(=O)CC)=C(Cl)C1=O | · | · | 97.0* | · | -2.0 | CCHF vOTU inh-2=8.9
CCCCC(C)=CC(NP(=O)(c1ccccc1)c1ccccc1)c1ccccc1 (stereo not drawn) | -2.6 | · | · | -5.3 | ·
NCCCCC1NC(=O)c2cc([N+](=O)[O-])cc(I)c2SCC(C(N)=O)NC(=O)C(Cc2ccc(O)cc2)NC1=O (stereo not drawn) | -2.8 | · | · | -1.0 | ·
COc1ccc(NC(=O)CN(C)CC(=O)NC(=O)NC2CCCCC2)cc1 | 3.7 | · | 38.0* | 2.0 | 0.3 | CCHF vOTU inh-2=-17.6
CC(C)CCn1c(=O)c(C(=O)N/N=C/c2cccc(F)c2)c(O)c2ccccc21 | · | -3.9 | 2.9 | · | 1.0
O=C(O)Cc1c[nH]c2ccccc12 | -23.3 | 6.4 | -13.6 | -1.5 | -1.7
CC(=O)c1ccc(NC(=S)N2CCN(C(=S)Nc3ccc(C(C)=O)cc3)C(C)C2)cc1 (stereo not drawn) | 0.2 | -14.4 | 0.9 | -0.2 | -1.0
CC(=NNC(=O)C(O)c1ccccc1)c1ccc(Cl)cc1 (stereo not drawn) | 2.5 | · | · | 3.6 | ·

Screening results (PubChem BioAssay)
